According to PMC4336329 (PLoS ONE, 2015):
In all, about 310,000 compounds went through this assay and about 14,000 (4.5%) showed an effect of 50% or more. Effects have a minus sign here. The list comes from a sample in which strong results are over-represented; it also holds similar structures and randomly drawn compounds.

biological target: human ether-à-go-go-related gene (hERG) potassium channel (human, UniProt Q12809); test: primary screen, population patch clamp on CHO cells stably expressing hERG; higher = less effect of the substance
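Also: peak tail current of the secondary pulse compared with the same well before compound.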

human ether-à-go-go-related gene (hERG) potassium channel, sequence (Q12809 whole entry, looked up): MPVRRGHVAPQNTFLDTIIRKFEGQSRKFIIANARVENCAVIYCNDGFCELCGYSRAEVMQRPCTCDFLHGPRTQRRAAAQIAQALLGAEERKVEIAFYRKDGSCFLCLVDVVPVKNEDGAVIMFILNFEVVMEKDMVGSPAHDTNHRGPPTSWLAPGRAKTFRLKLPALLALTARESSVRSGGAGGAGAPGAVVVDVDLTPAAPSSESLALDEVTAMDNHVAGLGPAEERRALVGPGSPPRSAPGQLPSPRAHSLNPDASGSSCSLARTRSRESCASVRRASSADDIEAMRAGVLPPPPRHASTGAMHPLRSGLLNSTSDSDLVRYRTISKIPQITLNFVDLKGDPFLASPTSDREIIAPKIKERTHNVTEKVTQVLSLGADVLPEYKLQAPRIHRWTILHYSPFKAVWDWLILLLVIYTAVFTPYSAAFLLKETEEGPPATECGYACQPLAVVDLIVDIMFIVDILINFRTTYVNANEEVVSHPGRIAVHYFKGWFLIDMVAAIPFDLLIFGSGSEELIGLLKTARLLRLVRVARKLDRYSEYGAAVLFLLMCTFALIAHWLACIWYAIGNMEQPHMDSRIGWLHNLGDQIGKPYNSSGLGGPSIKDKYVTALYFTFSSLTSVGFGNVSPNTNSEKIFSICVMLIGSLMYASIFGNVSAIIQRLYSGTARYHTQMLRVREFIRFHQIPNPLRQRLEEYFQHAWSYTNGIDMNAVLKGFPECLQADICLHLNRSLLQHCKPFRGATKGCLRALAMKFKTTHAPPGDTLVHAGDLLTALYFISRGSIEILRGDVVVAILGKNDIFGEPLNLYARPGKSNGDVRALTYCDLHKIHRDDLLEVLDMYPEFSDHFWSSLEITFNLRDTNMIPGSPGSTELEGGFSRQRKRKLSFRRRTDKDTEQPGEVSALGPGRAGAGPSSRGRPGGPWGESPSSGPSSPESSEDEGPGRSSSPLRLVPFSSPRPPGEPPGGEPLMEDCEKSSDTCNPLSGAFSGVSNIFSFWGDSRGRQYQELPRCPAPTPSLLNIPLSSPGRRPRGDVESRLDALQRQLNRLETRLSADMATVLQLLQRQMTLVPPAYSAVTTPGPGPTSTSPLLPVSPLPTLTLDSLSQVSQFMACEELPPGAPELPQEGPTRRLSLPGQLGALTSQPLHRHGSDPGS

| Structure (SMILES) | hERG current change (%, negative = inhibition) at 10uM [%] |
| --- | --- |
| Cn1c(-c2ccc(Cl)cc2)cnc1NCc1cc2c(cc1[N+](=O)[O-])OCO2.O=C(O)C(=O)O | -62.6 |
| COc1cc(OC)cc(C(=O)NC(=S)Nc2cc3oc4ccccc4c3cc2OC)c1 | 18.5 |
| O=C(Nc1nc2ccccc2n1Cc1ccccc1)c1ccco1 | 20.2 |
| O=C(CC1C(=O)NCCN1Cc1ccccc1C(F)(F)F)NCCN1CCCCC1=O (stereo not drawn) | 16.9 |
| Cc1cc(C)n2nc(C(=O)OCCOc3cccc(Br)c3)nc2n1 | -21.6 |
| O=C(CSc1ncnc2c1cnn2-c1ccccc1Cl)N1CCN(C(=O)c2ccco2)CC1 | -65.7 |
| CC(=O)Nc1ccc(NC(=O)CC(C)n2ccnc2)cc1 (stereo not drawn) | 7.66 |
| O=C(Nc1ccc(C(F)(F)F)cc1)C1CCN(c2cnccn2)CC1 | -12.5 |
| O=C(NCCO)c1ccc(-c2nnc(Nc3ccc(O)cc3)c3ccccc23)cc1 | 16.8 |
| Cc1cnc(=O)[nH]c1SCc1ccc([N+](=O)[O-])cc1 | -70.1 |
| CCn1nnnc1NCc1ccc(Cl)cc1 | 9.44 |
| Cc1ccc(NC(=O)CCCNC(=O)c2ccc(Cl)cc2)cc1S(=O)(=O)N1CCOCC1 | -17.9 |
| CSc1ccc(Cl)c(C(=O)OCC(=O)NCC(C)C)c1 | -21 |
| CCCCN(C)CCNC(=O)CN1C(=O)CSc2ccc(S(=O)(=O)N3CCCC3)cc21 | -3.28 |
| COc1ccc2[nH]cc(CCNC(=O)c3ccco3)c2c1 | 12.3 |
| Cc1cc2c(cc1C)C(c1cc(Br)ccc1F)CC(=O)N2 (stereo not drawn) | 8.78 |
| CC(=O)Nc1ccc(Nc2nnc(-c3ccc(O)cc3)c3ccccc23)cc1 | 10.2 |
| N=c1c(C(=O)NCc2ccccc2)cc2c(=O)n3ccccc3nc2n1Cc1ccco1 | -76.4 |
| CCC(C)CCN1C(N(C)C)=NC[C@@H]1C (stereo partly drawn) | 15.3 |
| COc1ccc(N(CC(=O)NCc2cccs2)S(=O)(=O)c2ccc(F)cc2)cc1 | -0.742 |
| CN(C(=O)c1cccc(S(=O)(=O)N2CCCCC2)c1)C1CCS(=O)(=O)C1 (stereo not drawn) | 2.39 |

| Structure (SMILES) | hERG current change (%, negative = inhibition) at 10uM [%] |
| --- | --- |
| CN(C)CCNC(=O)CN1C(=O)CSc2ccc(S(=O)(=O)N3CCCCC3)cc21 | 12.5 |
| CCSc1nnc(NC(=O)C2Cc3ccccc3CN2C(=O)c2ccco2)s1 (stereo not drawn) | -10.3 |
| Cc1ccccc1CN1C[C@@H]2C[C@@H](c3cn[nH]c3-c3ccccc3)N3CCC[C@@]23C1=O | -5.95 |
| O=C1N(Cc2cccnc2)C[C@@H]2C[C@@H](c3cccc(OCc4ccccc4)c3)N3CCC[C@@]123 | -63.6 |
| COc1ccccc1NS(=O)(=O)c1cccc(C(=O)N2CCN(Cc3ccc4c(c3)OCO4)CC2)c1 | -61.4 |
| Cc1ccc(-n2c(SCC(=O)N3CCOCC3)nnc2-c2ccncc2)cc1C | -10.6 |
| Cc1cccc(-c2ccc3ncnc(NCc4cccnc4)c3c2)c1 | -70.5 |
| COC(=O)c1c(C)[nH]c(C(=O)COc2ccc3ccc(=O)oc3c2)c1C | 11.5 |
| COC(=O)c1ccccc1NC(=O)c1cc2n(n1)C(C(F)F)CC(C(F)F)N2 (stereo not drawn) | 14 |
| O=[N+]([O-])c1cc2c(c(CSc3nnc4ccccn34)c1)OCOC2 | -12.4 |
| CCCOc1ccc(/C=N/NC(=O)CN2CCCCC2)cc1OCC | -51.4 |
| O=C1CN(C(=O)/C=C/c2ccc(Cl)cc2Cl)CCN1 | -19.2 |
| Cl.O=C(c1ccc2c(c1)OCCO2)N1CCN(Cc2ccccc2)CC1 | 2.59 |
| COc1cc(C(=O)NCCCNc2ccc([N+](=O)[O-])cc2)cc(OC)c1OC | -57.6 |
| OC1(c2ccc(F)cc2)CCN(Cc2cccnc2)CC1 | 4.22 |
| CCCCCCSc1ccc([C@H]2N[C@@](Cc3ccccc3)(C(=O)OC)[C@H]3C(=O)N(C)C(=O)[C@@H]23)cc1OC.O=C(O)C(F)(F)F | 5.93 |
| COc1ccc(C(=O)N(C)Cc2ccccc2)cc1Br | -8.29 |
| Cc1ccc(N2CC(C(=O)N3CCCCCC3)CC2=O)cc1 (stereo not drawn) | 11.5 |
| COc1cccc(-c2cccc(NC(=O)C3CCN(Cc4nccs4)CC3)c2)c1 | -37.1 |
| Cc1nnc2ccc(-c3ccc(NS(C)(=O)=O)cc3)nn12 | -16 |
| Cc1ccc(-c2nn3c(C)nnc3c3ccccc23)cc1S(=O)(=O)NC(C)c1ccccc1 (stereo not drawn) | -50.8 |

| Structure (SMILES) | hERG current change (%, negative = inhibition) at 10uM [%] |
| --- | --- |
| CC1=NN(C(C)C)C(=O)C1 | 8.62 |
| O=C(Nc1ccc([N+](=O)[O-])cc1)Nc1ccc2c(c1)OCCO2 | 24.6 |
| Cc1ccc(CCNC(=O)c2ccc3nc4ccccc4c(=O)n3c2)cc1 | 6.08 |
| COc1ccc(CN2CCN(Cc3ccccc3F)CC2)cc1.O=C(O)C(=O)O | -43.2 |
| CC1CC(C)CN(CC(O)COCc2ccccc2F)C1.Cl (stereo not drawn) | -23.4 |
| COc1ccc(CC(=O)Nc2cc(S(=O)(=O)N3CCOCC3)ccc2N2CCOCC2)cc1 | 0.344 |
| COCCn1c(CN(C)Cc2ccccc2)nc2c1c(=O)n(C)c(=O)n2C | -6.15 |
| OCCCNc1c2ccccc2nc2ccccc12 | -65.6 |
| COc1ccc(S(=O)(=O)CCC(=O)N(C)c2ccc(OC)cc2OC)cc1 | -12.8 |
| CC(C)(C)c1cnnn1-c1ccc([N+](=O)[O-])cc1 | -8.46 |
| COC(=O)CCC(=O)NC(=S)Nc1cc(Cl)ccc1Cl | 10.5 |
| COc1ccc(S(=O)(=O)NCC(c2ccc(C)cc2)N2CCN(C)CC2)cc1OC (stereo not drawn) | -25.6 |
| CC(=O)Nc1ccc(C(=O)NN2C(=O)c3ccccc3C2=O)cc1 | 7.29 |
| Cn1c(N)c(C(=O)COC(=O)C2CCCC2)c(=O)n(C)c1=O | -20.6 |
| CCCOc1ccc(-c2c(C(=O)N/N=C/c3ccccc3OCC)nnn2-c2nonc2N)cc1 | 22.7 |
| N#C/C(=C/c1cc(Br)cs1)C(=O)NCC1CCCO1 (stereo not drawn) | -14.8 |
| Cc1ccc(NC(=O)CSc2nnc(-c3cccnc3)o2)c(C)c1 | 3.3 |
| CC(C)CC(c1nnnn1Cc1cccs1)N1CCN(c2nc3ccccc3s2)CC1 (stereo not drawn) | 0.473 |
| Nc1nc(Nc2ccccc2)nc(NC2CCCCC2)c1[N+](=O)[O-] | 18.9 |
| Cc1ccc(C(=O)OCC(=O)NNC(=O)COc2ccc(Cl)cc2)c(O)c1 | -2.08 |
| CCOC(=O)N1CCC(NC(=O)CS(=O)Cc2nc(-c3ccc(C)cc3)oc2C)CC1 (stereo not drawn) | -2.4 |

| Structure (SMILES) | hERG current change (%, negative = inhibition) at 10uM [%] |
| --- | --- |
| Cl.Cn1c(=N)n(CC(O)c2ccccc2)c2ccccc21 (stereo not drawn) | -26.3 |
| CN(CC(=O)Nc1ccccc1Br)C(=O)CN1CCN(Cc2ccc(Cl)cc2)CC1 | -66.9 |
| Cc1ccc(-c2nc(CS(=O)(=O)CC(=O)N3CCc4ccccc4C3)c(C)o2)cc1 | -16 |
| O=C(O)c1ccc(NC(=O)c2cccc(C(=O)Nc3ccc(C(=O)O)cc3)c2)cc1 | 7.31 |
| CC(C)c1ccc2oc(=O)cc(CN3CCCCC3)c2c1 | -12.8 |
| CCOC(=O)/C=C/C(=O)Nc1ccc(S(=O)(=O)N(C)c2ccccc2)cc1 | -2.23 |
| CCN(CC)C(=O)c1ccc(NC(=O)Cn2nc(C)c3ccccc3c2=O)cc1 | -10.3 |
| O=C(Nc1cccc2c1CCCC2)C1CCCN(S(=O)(=O)c2cccc3nonc23)C1 (stereo not drawn) | -1.23 |
| c1csc(-c2nn3c(Cn4nnc5ccccc54)nnc3s2)c1 | 16.6 |
| Cc1ccccc1C(=O)N1CCCC(N2CCN(Cc3ccc4c(c3)OCO4)CC2)C1 (stereo not drawn) | -11.7 |
| CCN(CC(=O)NCc1cccs1)C(=O)CN(C)S(=O)(=O)c1ccc(C)cc1 | -27.3 |
| O=C(CCc1ccccc1)Nc1ncc([N+](=O)[O-])s1 | 2.96 |
| COc1ccc(Cn2cnc3c(N)c(C)c(C)cc32)cc1 | 5.13 |
| N=c1c(C(=O)NCCc2ccccc2)cc2c(=O)n3ccccc3nc2n1Cc1ccco1 | -77.9 |
| COc1ccc(C(CCNCc2ccc(F)cc2)c2ccc(F)cc2)cc1 (stereo not drawn) | -64.6 |
| Nc1ccccc1-[n+]1c(-c2ccccc2)cc(-c2ccccc2)cc1-c1ccccc1.[O-][Cl+3]([O-])([O-])[O-] | -50.9 |
| CC(C)NC(=NCc1ccc(Cl)cc1Cl)Nc1ccccc1 | -53 |
| CCC(C)(C)NC(=O)C(c1ccccc1)N(Cc1cccs1)C(=O)Cn1nnc2ccccc21 (stereo not drawn) | 7.58 |
| Cc1cc(Cl)ccc1OCC(=O)N1CCN(C)CC1 | -12.5 |
| CC(OC(=O)c1cccc(S(=O)(=O)N2CCOCC2)c1)C(=O)NC1CCCCC1C (stereo not drawn) | 5.52 |
| CCOc1cccc(N2C(=O)CC(N3CCN(c4nc5ccccc5s4)CC3)C2=O)c1 (stereo not drawn) | 5.09 |
